According to PubChem BioAssay:
The source made the active and inactive calls. Unless noted, how the calls were made is not given here.

Assays:
[1] = system: Wnt5a (protein binding on small-molecule microarray); assay: small molecules binding Wnt5a protein – biophysical, small-molecule microarray, 635/667 nm fluorescence, primary screen (AID 1142); conditions: 635 nm fluorescence, higher = more signal;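 further: fluorescence read at 667 nm with signal to noise per printed feature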
[2] = ATP-based viability of Huh7 replicon cells – cell-based, CellTiter-Glo luminescence, basal, 48 h, cytotoxicity control for HCV replication inhibitor project, primary screen (AID 1143); conditions: higher = more signal, called active from +8 up or from −8 down;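 further: Huh7 hepatoma cells carrying a hepatitis C replication reporter with no stimulus; test concentration not given here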
[3] = Pseudomonas biofilm growth suppression – PAO1 strain, BacTiter-Glo luminescence, LB-PBS, primary screen (AID 1144); conditions: P. aeruginosa PAO1 biofilm, 12 h, higher = more signal
[4] = basal CRE-LacZ reporter activity in PC12 – cell-based, unstimulated, primary screen (AID 1145); conditions: no forskolin, luminescence, 4.5 h, higher = more signal, called active from +8 up or from −8 down
[5] = forskolin-driven CRE-LacZ activity in PC12 – cell-based, CRE-LacZ reporter, forskolin-stimulated, primary screen (AID 1146); conditions: luminescence, 4.5 h, higher = more signal, called active from +8 up or from −8 down;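 further: PC12 cells with 6xCRE LacZ reporter stimulated by forskolin 10 µM; beta-galactosidase reporter signal reflecting CREB driven transcription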
[6] = molecular target: Streptavidin (Streptomyces avidinii) (UniProt P22629); assay: compounds binding control protein streptavidin – biophysical, small-molecule microarray, 635/667 nm fluorescence, artefact control for SMM compound annotation, primary screen (AID 1147); conditions: higher = more signal;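 further: signal reflects streptavidin binding to arrayed compounds as a control protein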
[7] = probe aInhba binding on compound microarray – biochemical, small-molecule microarray, 635/667 nm fluorescence, primary screen (AID 1148); conditions: higher = more signal;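 further: score merges 667nm spot fluorescence with signal-to-noise for antibody binding to printed compounds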
Torsin-1A (Homo sapiens) [8] = molecular target: Torsin-1A (Homo sapiens) (UniProt O14656); assay: TOR1A wild-type binding on microarray – cell lysate, small-molecule microarray, lysate, 635/667 nm, primary screen (AID 1149); conditions: COS7 hTOR1A-WT lysate, 635 nm fluorescence, higher = more signal
Torsin-1A (Homo sapiens) [9] = molecular target: Torsin-1A (Homo sapiens) (UniProt O14656); assay: torsin A mutant lysate binding on microarrays – cell lysate, small-molecule microarray, COS7 lysate, 635/667 nm fluorescence, primary screen (AID 1150); conditions: COS7 hTOR1A mutant lysate, 635 nm fluorescence, higher = more signal;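 further: score pools 667 nm emission and signal to noise measuring lysate protein binding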
[10] = system: Sonic hedgehog protein (Shh); assay: Sonic hedgehog microarray binding compounds – biochemical, small-molecule microarray, 635/667 nm fluorescence, primary screen (AID 1151); conditions: 635 nm fluorescence, higher = more signal;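 further: Shh protein binding to compounds spotted on small-molecule microarray slides; score combines spot fluorescence intensity with signal-to-noise across triplicate slides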
[11] = optical density shifts of acrAB sulA E. coli – strain DRC41, OD650, 48 h, E. coli filamentation inducer project, primary screen (AID 1152); conditions: higher = more signal, called active from +8 up or from −8 down;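 further: E. coli MC1000 strain DRC41 lacking acrAB efflux pump and sulA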
[12] = probe aLefty1 binding on compound microarray – biochemical, small-molecule microarray, 635/667 nm fluorescence, primary screen (AID 1153); conditions: higher = more signal;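 further: score merges spot fluorescence with signal-to-noise ratio from the scanned slide images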
[13] = plasmodial surface anion channel blockers, osmotic lysis – cell-based, P. falciparum Indochina, OD700, 1 h, primary screen (AID 1154); conditions: P. falciparum Indochina infected RBC osmotic lysis, higher = more signal, called active from +8 up or from −8 down
[14] = plasmodial surface anion channel blockers, osmotic lysis – cell-based, P. falciparum Indochina, OD700, 2 h, primary screen (AID 1155);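 further: lysis reports solute entry through the parasite surface anion channel PSAC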; conditions: P. falciparum Indochina infected erythrocytes, higher = more signal, called active from +8 up or from −8 down
[15] = changes in parasitized red cell lysis, either direction – P. falciparum Indochina, OD700, 3 h, PSAC antagonist project, primary screen (AID 1156); conditions: P. falciparum-infected erythrocytes, osmotic lysis, higher = more signal, called active from +8 up or from −8 down
[16] = plasmodial surface anion channel blockers, osmotic lysis – cell-based, P. falciparum Indochina, OD700, 18 h, primary screen (AID 1157); conditions: P. falciparum Indochina infected erythrocytes, osmotic lysis OD700, 18 h; higher = more signal, called active from +8 up or from −8 down
[17] = S6 kinase pathway phospho-S6 level changes – cell-based, A549, cytoblot, luminescence, serum-stimulated, primary screen (AID 1158); conditions: 5 h, higher = more signal;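 further: serum-stimulated A549 lung adenocarcinoma cells; signal is phosphorylated S6 detected by cytoblot immunostaining with HRP secondary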
[18] = molecular target: NADPH oxidase 2 (Homo sapiens) (UniProt P04839); assay: compounds shifting NOX2 Amplex Red fluorescence – cell-based, HEK293-NOX2, PMA-stimulated, NOX inhibitor project, primary screen (AID 1159); conditions: 45 min, higher = more signal, called active from +8 up or from −8 down; further: test concentration not given here
[19] = molecular target: NADPH oxidase 4 (Homo sapiens) (UniProt Q9NPH5); assay: compounds shifting NOX4 Amplex Red fluorescence – cell-based, HEK293-NOX4, tetracycline-induced, NOX inhibitor project, primary screen (AID 1160); conditions: HEK293-NOX4, Amplex Red H2O2 fluorescence, 45 min; higher = more signal, called active from +8 up or from −8 down
[20] = molecular target: NADPH oxidase 5 (Homo sapiens) (UniProt Q96PH1); assay: compounds shifting NOX5 Amplex Red fluorescence – cell-based, HEK293-NOX5, NOX inhibitor project, primary screen (AID 1161); conditions: HEK293-NOX5, ionomycin, 45 min, higher = more signal
Sequence of NADPH oxidase 5 (Homo sapiens) (Q96PH1 whole entry, looked up): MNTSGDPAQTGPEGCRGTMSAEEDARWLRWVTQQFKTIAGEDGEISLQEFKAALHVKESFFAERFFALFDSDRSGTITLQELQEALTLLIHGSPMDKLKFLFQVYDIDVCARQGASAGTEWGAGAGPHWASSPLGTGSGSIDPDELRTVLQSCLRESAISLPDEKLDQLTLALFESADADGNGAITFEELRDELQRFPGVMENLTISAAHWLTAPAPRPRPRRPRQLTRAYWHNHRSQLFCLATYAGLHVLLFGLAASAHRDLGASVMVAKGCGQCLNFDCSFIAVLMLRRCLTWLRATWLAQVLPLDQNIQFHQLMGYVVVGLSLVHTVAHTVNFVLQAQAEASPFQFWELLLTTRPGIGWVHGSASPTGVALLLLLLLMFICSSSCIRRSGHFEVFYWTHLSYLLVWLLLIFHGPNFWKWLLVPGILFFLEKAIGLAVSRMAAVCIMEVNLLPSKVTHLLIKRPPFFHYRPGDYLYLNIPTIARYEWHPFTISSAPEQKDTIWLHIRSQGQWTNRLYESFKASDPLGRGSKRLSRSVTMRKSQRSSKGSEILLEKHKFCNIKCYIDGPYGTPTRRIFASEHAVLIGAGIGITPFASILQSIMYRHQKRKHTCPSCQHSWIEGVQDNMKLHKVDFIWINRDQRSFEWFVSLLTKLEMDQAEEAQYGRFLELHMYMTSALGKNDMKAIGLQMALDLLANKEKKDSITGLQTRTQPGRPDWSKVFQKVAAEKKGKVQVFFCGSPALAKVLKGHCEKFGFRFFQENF

Sequence of Torsin-1A (Homo sapiens) (O14656 whole entry, looked up): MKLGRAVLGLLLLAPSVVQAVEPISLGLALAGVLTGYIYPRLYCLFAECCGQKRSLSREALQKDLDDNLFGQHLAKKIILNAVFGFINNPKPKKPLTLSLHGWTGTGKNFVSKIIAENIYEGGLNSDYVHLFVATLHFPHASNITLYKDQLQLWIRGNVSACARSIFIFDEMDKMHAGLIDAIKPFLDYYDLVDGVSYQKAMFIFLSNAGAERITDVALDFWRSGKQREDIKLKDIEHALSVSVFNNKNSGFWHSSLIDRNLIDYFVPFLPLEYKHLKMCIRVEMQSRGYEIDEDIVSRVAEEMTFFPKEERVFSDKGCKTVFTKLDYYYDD
Sequence of NADPH oxidase 2 (Homo sapiens) (P04839 whole entry, looked up): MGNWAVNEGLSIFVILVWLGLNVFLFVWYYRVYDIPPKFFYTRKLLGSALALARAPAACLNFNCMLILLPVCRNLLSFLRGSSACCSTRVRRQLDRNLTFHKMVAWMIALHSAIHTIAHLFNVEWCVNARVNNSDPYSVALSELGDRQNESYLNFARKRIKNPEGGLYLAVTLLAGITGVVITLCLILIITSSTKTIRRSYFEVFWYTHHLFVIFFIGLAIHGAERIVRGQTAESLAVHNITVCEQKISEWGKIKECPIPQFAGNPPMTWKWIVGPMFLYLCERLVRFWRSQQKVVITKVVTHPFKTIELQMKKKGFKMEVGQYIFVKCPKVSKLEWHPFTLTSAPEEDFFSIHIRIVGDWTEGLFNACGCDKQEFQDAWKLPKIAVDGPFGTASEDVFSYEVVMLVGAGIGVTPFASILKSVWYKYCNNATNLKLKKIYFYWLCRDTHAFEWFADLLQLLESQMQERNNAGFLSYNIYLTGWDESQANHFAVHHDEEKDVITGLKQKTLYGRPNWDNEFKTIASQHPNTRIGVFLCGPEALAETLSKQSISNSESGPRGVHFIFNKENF
Sequence of NADPH oxidase 4 (Homo sapiens) (Q9NPH5 whole entry, looked up): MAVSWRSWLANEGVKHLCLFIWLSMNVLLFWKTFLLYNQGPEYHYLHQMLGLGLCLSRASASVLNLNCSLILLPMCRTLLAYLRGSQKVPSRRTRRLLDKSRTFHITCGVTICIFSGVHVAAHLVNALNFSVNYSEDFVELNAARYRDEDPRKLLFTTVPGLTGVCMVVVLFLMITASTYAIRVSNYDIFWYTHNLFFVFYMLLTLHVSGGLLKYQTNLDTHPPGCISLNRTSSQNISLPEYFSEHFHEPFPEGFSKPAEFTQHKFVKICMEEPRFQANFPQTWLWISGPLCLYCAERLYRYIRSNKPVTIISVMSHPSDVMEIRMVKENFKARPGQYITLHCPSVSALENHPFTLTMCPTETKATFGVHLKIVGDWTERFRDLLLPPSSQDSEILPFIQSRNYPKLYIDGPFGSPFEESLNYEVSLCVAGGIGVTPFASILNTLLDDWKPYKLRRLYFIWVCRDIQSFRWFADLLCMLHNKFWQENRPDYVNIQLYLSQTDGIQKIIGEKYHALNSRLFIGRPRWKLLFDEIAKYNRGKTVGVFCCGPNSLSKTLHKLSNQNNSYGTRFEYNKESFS
Sequence of Streptavidin (Streptomyces avidinii) (P22629 whole entry, looked up): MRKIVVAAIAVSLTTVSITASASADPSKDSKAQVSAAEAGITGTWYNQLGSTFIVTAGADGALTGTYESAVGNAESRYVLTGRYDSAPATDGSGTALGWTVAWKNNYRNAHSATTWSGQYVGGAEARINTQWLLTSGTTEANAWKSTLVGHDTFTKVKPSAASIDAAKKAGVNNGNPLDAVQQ

| SMILES | composite z-score [1] | z-score [2] | z-score [3] | z-score [4] | z-score [5] | composite z-score [6] | composite z-score [7] | composite z-score (Torsin-1A (Homo sapiens) [8]) | composite z-score (Torsin-1A (Homo sapiens) [9]) | composite z-score [10] | z-score [11] | composite z-score [12] | z-score [13] | z-score [14] | z-score [15] | z-score [16] | z-score [17] | z-score [18] | z-score [19] | z-score [20] |
| --- | --- | --- | --- | --- | --- | --- | --- | --- | --- | --- | --- | --- | --- | --- | --- | --- | --- | --- | --- | --- |
| CO[C@H]1COC(=O)[C@H](C)NC(=O)[C@@H](C)COC(=O)CC=C[C@@H]1C | -0.185 | -0.068 (inactive) | -0.865 (inactive) | 0.341 (inactive) | -0.178 (inactive) | -0.356 | -0.016 | 1.24 | 0.296 | 1.47 | 0.66 (inactive) | -0.251 | 0.945 (inactive) | 0.54 (inactive) | 0.795 (inactive) | 0.465 (inactive) | 0.0768 | -0.835 (inactive) | 0.412 (inactive) | 0.193 |
| O=C1[C@H]2[C@H]3[C@H](O)[C@H](O)CC(=NOCc4ccccc4)[C@H]3CC[C@H]2C(=O)N1c1cccc(Oc2ccccc2)c1 | 0.242 | -2.26 (inactive) | 0.768 (inactive) | -0.384 (inactive) | -0.271 (inactive) | 0.293 | 0.0108 | 0.294 | 0.363 | 1.24 | 0.0144 (inactive) | -0.0193 | 6.64 (inactive) | 1.42 (inactive) | 0.969 (inactive) | 0.525 (inactive) | -0.219 | -1.86 (inactive) | -1.01 (inactive) | -3.91 |
| CCc1cc2c(nc1CC)CCN(CCC(C)=NOC[C@@H](O)[C@H]1O[C@@H]3OC(C)(C)O[C@@H]3[C@H]1O)C2 | 0.146 | 0.731 (inactive) | -0.319 (inactive) | 0.006 (inactive) | 0.347 (inactive) | 0.18 | -0.0216 | 0.3 | 0.101 | 0.528 | -1.12 (inactive) | -0.179 | 0.202 (inactive) | -0.336 (inactive) | 0.0286 (inactive) | 0.0977 (inactive) | -0.512 | 0.336 (inactive) | 0.494 (inactive) | 2.57 |
| Cn1c(=O)n2n(c1=O)[C@H]1[C@H](O)[C@@H]3O[C@@H]3C(=NOC[C@@H](O)COCc3ccco3)[C@H]1CC2 | 0.0562 | -0.0843 (inactive) | 0.0712 (inactive) | 0.248 (inactive) | 0.496 (inactive) | 0.548 | 0.0345 | 0.547 | 0.266 | 0.582 | 0.301 (inactive) | 0.946 | 0.697 (inactive) | -0.507 (inactive) | 0.671 (inactive) | 0.08 (inactive) | 0.0625 | -1.04 (inactive) | 0.733 (inactive) | 0.59 |
| COc1ccc(COC(=O)NN=C2C[C@@H](O)[C@@H](O)[C@@H]3[C@@H]4C(=O)N(Cc5ccc6c(c5)OCO6)C(=O)[C@@H]4CC[C@@H]23)cc1 | 0.0183 | -0.797 (inactive) | 0.786 (inactive) | 1.61 (inactive) | -0.41 (inactive) | 1.09 | 0.0028 | -1.15 | -0.686 | -1.07 | 0.306 (inactive) | 1.15 | 11.8 (active) | 0.801 (inactive) | 0.819 (inactive) | -1.17 (inactive) | 1.27 | -0.377 (inactive) | 0.343 (inactive) | 0.964 |
| C[C@@H]1CC[C@H]2C(=O)O[C@H](COc3ccc(C(C)(C)C)cc3)CN2[C@H]1c1ccc(Br)cc1 | -0.131 | -0.443 (inactive) | -0.301 (inactive) | 0.262 (inactive) | 0.203 (inactive) | 0.102 | -0.17 | -0.175 | -0.142 | 0.348 | -0.425 (inactive) | -0.279 | 0.813 (inactive) | 0.538 (inactive) | -0.082 (inactive) | 0.343 (inactive) | -0.53 | 0.0709 (inactive) | -1.99 (inactive) | 0.568 |
| NC(=O)NCC#Cc1ccc2c(c1)[C@]1(C(=O)N2)[C@H](c2ccc(O)cc2)N2[C@H](c3ccccc3)[C@H](c3ccccc3)OC(=O)[C@H]2[C@@H]1C(=O)N1CCCCCCC1 | 0.2 | -0.502 (inactive) | -0.75 (inactive) | -0.231 (inactive) | -0.674 (inactive) | 0.393 | 1.23 | -0.067 | 0.609 | 1.06 | -0.403 (inactive) | 2.04 | 0.578 (inactive) | -0.175 (inactive) | 0.35 (inactive) | 0.197 (inactive) | 0.0459 | 1.71 (inactive) | 0.802 (inactive) | 1.2 |
| CC(C)C[C@@H]1NC(=O)[C@H]2C[C@@H](C(=O)O)[C@@H](c3ccc(O)cc3)N2C1=O | 0.0112 | -0.354 (inactive) | -0.1 (inactive) | 0.281 (inactive) | -0.627 (inactive) | 0.0925 | -0.0521 | 0.884 | 0.285 | 1.67 | 0.498 (inactive) | 0.0455 | 5.88 (inactive) | 1.66 (inactive) | -1.66 (inactive) | 0.448 (inactive) | -0.239 | -1.72 (inactive) | -2.25 (inactive) | -0.356 |
